High-throughput results: PubChem, National Center for Advancing Translational Sciences (NCATS)
KDM5B inh – Primary screen for KDM5B Histone Demethylases FDH-coupled qHTS. Lysine-specific demethylase 5B (Homo sapiens), Q9UGL1. Potency, µM (doses to about 57.7 µM), actives largely listed as inhibitors. KDM5B demethylase, FDH-coupled NADH fluorescence (FDH is formaldehyde dehydrogenase). actives 2.6% (n = 220,000); active = well fitted inhibition curve with a large enough effect; inconclusive = small, poorly fitted or top-dose-only effect; inactive = no such curve, though single readings can be large or run the other way; note: potency is the fitted concentration of half-maximal effect; 0% is about no effect; nearly all actives have a fitted effect of over 70% in size
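Compound dilutions met 200 nM (final) KDM5BΔAP for 10 min at room temperature before substrate addition. The substrate mix held 12.5 µM H3K4me3 with cofactors 25 µM α-ketoglutarate and 50 µM Fe²⁺. NADH signal gain over 30 min defined activity.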
IP6K1 inhibitor – Primary qHTS assay for small molecule inhibitors of Inositol hexaphosphate kinase 1 (IP6K1); IP6K1 kinase, ADP-Glo luminescence, 2 h; stronger effect = lower value; Inositol hexakisphosphate kinase 1 (Homo sapiens), Q92551; AID 1645851, 2021; activity change, % (series mostly up to about 58 µM); actives 0.81% (n = 140,000); in the data active = activity change below about -25%; note: % is set by controls: 0 for no effect and ±100 for the full control effect
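ADP-Glo luminescence measures ADP made by human IP6K1 during a 2 h RT reaction with ATP/IP6 (mix at 1.3 mM/130 uM); top library doses 57.5 and 19.1 uM final.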
Starred values were filed as active, the others as inactive. Shown are actives, neighbours in structure and some others; about 2.7% of the full set was active somewhere.

For O=C(OCc1ccccc1Cl)c1cccc(O)c1 the results were KDM5B inh inactive.
Screening COc1ccc2cc(CN3CCC(OC)CC3)c(-c3cccc(C)c3)nc2c1 returned KDM5B inh 25µM* and IP6K1 inhibitor 13.
Screening CN(C)c1ccc2nnc(-c3cc(C(=O)NCCc4ccccn4)ccn3)n2n1 returned KDM5B inh 35µM* and IP6K1 inhibitor -10.
Screening CN(C)c1ncc2c(n1)C(C)(C(=O)Nc1ccncc1)CCC2 (stereo unspecified) returned KDM5B inh 32µM* and IP6K1 inhibitor 8.
Screening O=C(c1ccc2ccccc2c1)N(Cc1ccc2[nH]ccc2c1)C1CC1 returned KDM5B inh inactive.
For COc1ccc(OC)c(S(=O)(=O)n2cc(C)nc2-c2ccccc2)c1 the results were KDM5B inh inactive.
C=CCNC(=O)c1cnn2ncccc12 was read as KDM5B inh 32µM* and IP6K1 inhibitor 9.
Screening Cc1nn(CC(=O)NCc2cccnc2)c(=O)c2nc(-c3ccccc3)sc12 returned KDM5B inh 28µM* and IP6K1 inhibitor 10.
Screening O=c1[nH]c(-c2ccc(F)cc2)nc2c1CCN(S(=O)(=O)c1ccc3c(c1)CCC3)C2 returned KDM5B inh inconclusive and IP6K1 inhibitor 29.
Screening COc1ccc2c(c1)C(COCc1ccc(C(=O)O)cc1)=CC(C)(C)CO2 returned IP6K1 inhibitor -1.
`O=C(NCCc1csc(-c2cccnc2)n1)C1NCCc2[nH]cnc21` (stereo unspecified) gave KDM5B inh 13µM* and IP6K1 inhibitor -5.
`C[C@@H](NC(=O)NC(C)(C)C)c1onc(-c2ccc(F)cc2)c1C(=O)O` gave KDM5B inh inactive and IP6K1 inhibitor 19.
Screening O=C(NCC1COCCO1)c1ccc(CN2CCC(N3CCCC3)CC2)[nH]c1=O (stereo unspecified) returned KDM5B inh 28µM* and IP6K1 inhibitor -9.
O=C(CN1CCCCCC1)Nc1nc(-c2ccccc2)cs1 was read as KDM5B inh inactive.
Screening O=C(c1nn(Cc2ccccc2)c(=O)c2ccccc12)N1CCN(c2ccc(O)cc2)CC1 returned KDM5B inh inactive.
CN1CCC(NC(=O)C2(C)CCc3cnc(N4CCOCC4)nc32)CC1 (stereo unspecified) was read as KDM5B inh 35µM* and IP6K1 inhibitor 9.
`COc1ccc(CC(=O)NC2CCCN(Cc3ccc(-c4cccc(OC)c4)cc3)C2)cc1` (stereo unspecified) gave IP6K1 inhibitor 5.
For CCOc1ccccc1NC(=O)CCn1cnc2c1c(=O)n(C)c(=O)n2C the results were KDM5B inh inactive.
O=C(NCCc1ccc(Cl)cc1)c1nc(-c2ccc(Cl)cc2Cl)c2ccccn12 was read as KDM5B inh 79µM* and IP6K1 inhibitor -22.
Screening Cc1cc(C)c(S(=O)(=O)NCCn2c(C)cnc2C2CC2)cc1C returned KDM5B inh inactive and IP6K1 inhibitor -11.
`CCc1cccc(C)c1NC(=O)Cn1ccn(-c2ccc(OC)cc2)c(=O)c1=O` gave KDM5B inh inactive.
COc1ccc(CCNC(=O)c2cc(-c3cccc(F)c3)nc3c2cnn3C)cc1 was read as IP6K1 inhibitor -6.
COc1cccc(CN2c3ccccc3C3=C(C(c4ccccc4)C(C#N)=C(N)O3)S2(=O)=O)c1 (stereo unspecified) was read as KDM5B inh inactive.
`C#CCNC(=O)c1nc(-c2ccccc2OC)c2cnccn12` gave KDM5B inh 89µM* and IP6K1 inhibitor -17.
Cn1ncc2c(C(=O)NCc3cccc(Cl)c3)cc(-c3ccc(C(F)(F)F)cc3)nc21 was read as IP6K1 inhibitor -12.
For COc1ccccc1-c1cc(C(=O)NC2CCCC2)c2cnn(C)c2n1 the results were IP6K1 inhibitor 2.
Screening CCOC(=O)[C@@H]1CN(C(=O)c2cc(C)oc2C)[C@H]2c3ccc(OC)cc3O[C@@H]12 returned IP6K1 inhibitor 7.
For Clc1ccc2c(NCc3cccs3)ncnc2c1 the results were KDM5B inh inactive.
`COc1ccc(-c2ccnc3nc(CC(C)C)nn23)cc1OC` gave KDM5B inh 28µM* and IP6K1 inhibitor 2.
`CCOc1ccccc1Oc1c(C)oc2cc(OC(=O)C(C)(C)C)ccc2c1=O` gave KDM5B inh inactive.
Screening CC(C)Cn1c(/C=C/c2ccc(F)cc2)nc2ccccc21 returned KDM5B inh inconclusive and IP6K1 inhibitor 4.
`Cc1cc(C(=O)NCC2CC2)c2c(C3CCCNC3)noc2n1` (stereo unspecified) gave KDM5B inh inactive and IP6K1 inhibitor 5.
Cc1ccccc1OCc1nnc(SCC(=O)NC2CCCCC2)n1C was read as KDM5B inh inactive.
`O=C1CC2(CCN(Cc3ccsc3)CC2)Oc2ccccc21` gave KDM5B inh 35µM* and IP6K1 inhibitor 11.
Screening O=c1[nH]c(C2CCCN(Cc3ccccn3)C2)nn1-c1ccccc1 (stereo unspecified) returned KDM5B inh 22µM* and IP6K1 inhibitor 30.
COc1cc(OC)cc(C(=O)Nc2nnc(C(F)(F)F)s2)c1 was read as KDM5B inh inactive.
COc1cc(F)ccc1-c1ccnc2nc(C3CCC3)nn12 was read as KDM5B inh 28µM* and IP6K1 inhibitor -10.
Screening Cc1cccc(-c2ccc3c(c2)C(=O)N2CC[C@H](NC(=O)COCC(=O)O)[C@H]2C(=O)N3)c1C returned KDM5B inh inconclusive and IP6K1 inhibitor 5.
Screening COc1cccc(NC(=O)N2CCCC3(C2)Nc2cccnc2NC3=NC2CCCC2)c1 (stereo unspecified) returned KDM5B inh inconclusive and IP6K1 inhibitor 0.
O=C(NCc1ccccc1)c1ccccc1OC1CN(Cc2ccc(F)cc2)C1 was read as KDM5B inh inactive and IP6K1 inhibitor -6.
Screening CN(Cc1ccccc1)C(=O)c1nccnc1N returned KDM5B inh inactive.
For CC(=O)c1csc(NC(=O)Cc2ccc(OCc3c(C)noc3C)cc2)n1 the results were KDM5B inh inactive.
`COc1ccc(NC(=O)N2CCCC3(C2)Nc2cccnc2NC3=NC2CCCC2)c(C)c1` (stereo unspecified) gave KDM5B inh 25µM* and IP6K1 inhibitor 0.
`Cc1ccccc1OCCCOc1ccc(Cl)cc1/C=N/NC(=O)c1ccccc1` gave KDM5B inh inactive.
COc1ccc2c(c1)C(C[C@H]1CN(C(=O)C3CC3)CC[C@H]1CC(=O)O)=NCC2 was read as KDM5B inh 40µM* and IP6K1 inhibitor 15.
